Our source for the Potency values is PubChem BioAssay AID720575 (National Center for Advancing Translational Sciences (NCATS), 2013).

A short description of this assay: qHTS Assay for Inhibitors of Hepatitis C Virus (HCV): Confirmation Assay for Cherry-picked Compounds. To be noted: Potency: inhibition. The text has this: Hepatitis C virus (HCV) infects about 200 million people in the world. Many infected people progress to chronic liver disease including cirrhosis with a risk of developing liver cancer. To date, there is no effective vaccine for hepatitis C. Current therapy based on interferon is only effective in about half of the patients and is associated with significant adverse effects. The fraction of people with HCV who can complete a successful treatment is estimated to be no more than 10 percent. Recent development of direct-acting antivirals against HCV, such as protease and polymerase inhibitors, is promising but still requires combination with peginterferon and ribavirin for maximal efficacy. In addition, these agents are associated with high rate of resistance and many have significant side effects. Due to the lack of a culture system for infectious HCV, the search for new HCV drugs has been greatly hampered. […] High-throughput screening (HTS) with an infectious HCV system would cover the complete spectrum of potentially druggable targets in all stages of HCV lifecycle, and would have more biological relevance than other cell-based assays. […]
Cells were plated in a 1536-wel tissue culture grade plates at a final concentration of 1,000 cells/well (3 uL volume). […] The luciferase activity was read for 15 sec using the PerkinElmenr ViewLux plate reader.

This is one part of the list. Entries that show only a call come without a potency. Records with an inconclusive call do not appear. The source made the active and inactive calls. The call rests on the fitted dose curve; in most records, active means well fitted inhibition curve with a large enough effect; inconclusive means small, poorly fitted or top-dose-only effect; inactive means no such curve, though single readings can be large or run the other way.
Further: nearly all actives have a fitted effect of over 80% in size.

With `CC[N+]1(C)CCCC(OC(=O)C(O)(c2ccccc2)c2ccccc2)C1` (configuration not stated), the Potency result was “inactive”.
The figure for `CC1=CC(=Cc2sc3ccccc3[n+]2C)C=C(C)O1` is 4.99 µM (active).
